The text below walks through data of PubChem BioAssay (NCATS).

Results filed as inconclusive are left out. Values without a mark were called inactive. Active and inactive are the calls of the source. Calls follow the shape of the dose curve; as a rule, active = well fitted inhibition curve with a large enough effect; inconclusive = small, poorly fitted or top-dose-only effect; inactive = no such curve, though single readings can be large or run the other way.
% is scaled to controls: 0 for no effect and ±100 for the full control effect; potency is read from the fitted curve at half-maximal effect.

The subject of the experiment is Zika virus NS2B-NS3 protease (unlinked complex). The experiment in a line: Primary screen GU Rhodamine qHTS for Zika virus inhibitors: Unlinked NS2B-NS3 protease assay (AID 1347159). Also: nearly all actives have a fitted effect of over 60% in size. Conditions: Recombinant ZIKV NS2B-NS3 protease, Rhodamine110 substrate fluorescence; series mostly up to 107 µM; activity change, negative = inhibition: at the top concentration. From the text:
Avindra Nath, Ph.D., National Institute of Neurological Disorders and Stroke (NINDS), Bethesda, MD
Radhakrishnan Padmanabhan, Ph.D., Georgetown University (GU), Washington D.C.
Zika Virus causes congenital defects, including microcephaly and is associated with Guillain-Barre syndrome, eningoencephalitis and myelitis in infected adult. […] Using a target-based approach, we hope to establish a screening paradigm to uncover novel, cell-active NS2B-NS3 protease (Zika Virus) specific inhibitors from NCATS' collection of small molecules using qHTS.
Four assay panel was created to identify potential Zika Virus inhibitors. Namely, (1) GU unlinked NS2B-NS3 AMC tagged protease qHTS, (2) GU unlinked NS2B-NS3 Rhodamine tagged protease qHTS, (3) NINDS linked NS2B-NS3 AMC tagged protease qHTS, (4) NINDS linked NS2B-NS3 Rhodamine tagged protease qHTS. Active compounds were re-acquired and re-screened to confirm inhibition. Inhibitors were further screened against various confirmatory and counterscreens in dose response format.
Early Translation Branch (ETB)
National Center for Advancing Translational Sciences (NCATS), Rockville, MD
National Institute of Health (NIH), Bethesda, Maryland
Padmanabhan lab provided the NS2B hydrophilic domain and NS3 protease domain in a noncovalent complex used for the unlinked assay. Control compound aprotinin is obtained from Thermo Scientific (#78432; Waltham, Massachusetts). Rhodamine110 substrate ([N-Cbz]-Nle-Lys-Arg-Arg-Rhod110-Arg-Arg-Lys-Nle-[N-Cbz]) was purchased from either Genscript or Bachem.
1536-well Protease (Rhodamine110 Substrate) Assay:
Briefly, 3 microL of enzyme (25 nM final concentration), in assay buffer (10 mM Tris-HCl pH 8.0 with 0.01% Tween 20) were dispensed into a 1,536-well solid-bottom black plate (Greiner Bio One, Monroe, NC). Twenty-three nL of compounds (final concentration range 7.28 nM to 114 microM) or control Aprotinin (final concentration range 3.47 nM to 114 microM) were transferred via Wako Pin-tool (Wako Automation, Richmond, VA). Samples were incubated (room temperature, protected from light) for 15 minutes followed by a 1 microL Rhodamine110 substrate addition (1.5 microM final concentration). Plates were then immediately read on a ViewLux High-throughput CCD imager (PerkinElmer, Waltham, MA) equipped with FITC fluorescence optics (480(20) nm excitation, 540(25) nm emission), then incubated (room temperature, protected from light) for 15 minutes (~15% conversion). The change in fluorescence intensity over the 15-minute reaction period was normalized against no-inhibitor and no-enzyme controls and the resulting percent inhibition data were fitted to a 4-parameter Hill equation. Aprotinin was used as intraplate control.
In the case of `O=C(CCCCCCCCC#CI)Oc1ccccc1`, the “activity change, negative = inhibition” value is 37.9%. In the case of `N[C@@H](Cn1ccc(=O)c(O)c1)C(=O)O`, the activity change, negative = inhibition was 13% [at 11.5 µM]. For `CCN1C(=O)c2ccccc2C1Nc1ccc(OCCN2CCCCC2)cc1` (stereo not given), the “activity change, negative = inhibition” value was -18.3%. Still for that read-out and setting: with `O=C1CC[C@H](C(=O)N2CCCCC2)N1` the figure was -15.3%; with `O=C(CCC1CCN(Cc2ccccc2)CC1)c1ccc2c(c1)NCCCC2`, 3.82%; with `Cc1nn(-c2ccccc2)c(C)c1/C=N/N1CCN(Cc2ccccc2)CC1`, -18.4%. The same measure, in the same setting: the figure for `CO[C@]1(NC(=O)CSC(F)F)C(=O)N2C(C(=O)O)=C(CSc3nnnn3CCO)CO[C@H]21` is 42.7%; for `COc1cc(C(=O)OC(COCCC(C)C)CN2CCOCC2)cc(OC)c1OC` (stereo not given) it is 6.77%. As for `CCN(CC)CCOc1ccc(/C(=C(\Cl)c2ccccc2)c2ccccc2)cc1`, the “activity change, negative = inhibition” value was 112%. In the case of `CCN1CCN(c2cc(-c3ccc(F)cc3)c3c(n2)CCCCCC3)CC1`, the “activity change, negative = inhibition” value was 0%. On the same count and under the same terms, the figure for `CC(=O)OCC(=O)Nc1cc(C#N)cc(NC(=O)COC(C)=O)c1Cl` is 65.6%; for `O=C1NC2CCCCN2C12CCN(CCCN1c3ccccc3CCc3ccc(Cl)cc31)CC2` (stereo not given) it is 34.9%. For the compound `CCOC(=O)Cn1cccc1-c1nc(-c2ccc(OC)cc2)c(-c2ccc(OC)cc2)s1`, the “activity change, negative = inhibition” value was 0%. Take `Cc1cccc(N(C)C(=S)Oc2ccc3c(c2)CCC3)c1`: the “activity change, negative = inhibition” value is 0%. With `CCOC(=O)c1ccc(OCCN2C[C@H](O)[C@@H](O)[C@H](O)[C@H]2CO)cc1`, the “activity change, negative = inhibition” value was 0%. For `CO/N=C(/C(=O)N[C@@H]1C(=O)N2C(C(=O)O)=C(Cn3nnc(C)n3)CS[C@H]12)c1csc(N)n1`, the “activity change, negative = inhibition” value is 3.56%. The same measure, in the same setting: the figure for `Brc1ccc([C@H]2CN3CCSC3=N2)cc1` is -45.1%; for `CCOC(=O)c1ccc(NC(=O)CN2CCCCC2)cc1` it is 8.94%. Same read-out and setting: with `OC1(c2ccc(Cl)c(C(F)(F)F)c2)CCN(CCCC(c2ccc(F)cc2)c2ccc(F)cc2)CC1` the figure was 231%; with `O=C1NC(c2cccc([N+](=O)[O-])c2)=CCN1c1ccccc1O`, 0% [at 32.5 µM]; with `CC(C(=O)O)c1ccc(/C=C2\CCCCC2=O)cc1` (stereo not given), -22.3%. Consider `O=C1NC(=O)/C(=C/c2ccc3c(c2)OC(F)(F)O3)S1`, for which the Potency is 12.6 µM (active). Regarding `CC(=O)O[C@@H]1C(=O)O[C@@H]2[C@H]1OC(=O)[C@@H]2OC(C)=O`, the “activity change, negative = inhibition” value is -4.79%. Consider `C=CCOc1cc(Cl)ccc1C(=O)NCCN(CC)CC`, for which the “activity change, negative = inhibition” value is 0%. Regarding `C=CC[N+]1([C@H]2C[C@H]3[C@@H]4CC[C@H]5C[C@H](OC(C)=O)[C@@H](N6CCCCC6)C[C@]5(C)[C@H]4CC[C@]3(C)[C@H]2OC(=O)CC)CCCCC1`, the “activity change, negative = inhibition” value is -3.77%. Still for that read-out and setting: with `O=C(O)CNC(=O)CNC(=O)CNC(=O)CSC(=O)c1ccccc1` the figure was 0%. The same measure, in the same setting: the figure for `CC(=O)Nc1ccn(C2COC(COC(=O)c3ccccc3)O2)c(=O)n1` (stereo not given) is 0%; for `CCC(C(=O)NC(=O)NC(C)=O)c1ccccc1` (stereo not given) it is -13.5%.

`O=C1[C@@H]2[C@H]3CC[C@H](C3)[C@@H]2C(=O)N1CCCCN1CCN(c2ncccn2)CC1`: the “activity change, negative = inhibition” value is -6.08%. On the same count and under the same terms, with `Nc1ncnc2n[nH]c(Nc3ccc(F)cc3)c12` the figure was -24.4%; with `COc1ccccc1N1CCN(CCN2C(=O)CC3(CCCC3)CC2=O)CC1`, 37.5%; with `CC(C)(C)c1nnc(NS(=O)(=O)c2ccccc2)s1`, 0%.

Turning to `CC(=O)Oc1ccc(C2(c3ccc(OC(C)=O)cc3)Oc3ccccc3NC2=O)cc1`, the “activity change, negative = inhibition” value was 0%. With `COC(=O)C1=C(C)NC(COC(N)=O)=C(C(=O)OC(C)C)C1c1cccc(Cl)c1Cl` (stereo not given), the “activity change, negative = inhibition” value is 0%.

As to `CC1CN(c2cc3c(cc2F)c(=O)c(C(=O)O)cn3-c2ccc(F)cc2F)CCN1` (stereo not given), the “activity change, negative = inhibition” value was 0%. The same measure, in the same setting: the figure for `CN1CCC(N(Cc2cccs2)c2ccccc2)CC1` is 0%; for `CN(C)C(=O)CNC(=O)Cc1ccccc1` it is 23.5%; for `CCCCNc1ccc(C(=O)OCCN(CC)CC)cc1` it is 0%. For `Clc1ccc2c(c1)N=C(N1CCNCC1)c1ccccc1N2`, the “activity change, negative = inhibition” value was 21.4%. Consider `CC1c2ccccc2CN1NC(=O)c1ccc(Cl)c(S(N)(=O)=O)c1` (stereo not given), for which the “activity change, negative = inhibition” value was 0%.
